# A selection: hits, their analogues and other compounds. The true share with any hit is near 2%.
# MBNL1 CUG block = inhibitors of human MBNL1 binding to CUG repeat RNA. TR-FRET MBNL1-His/biotin-(CUG)12 binding, 665/545 ratio. 280,000 compounds, 0.036% hits. Q9NR56. Potency, µM (highest dose often 57.5 µM), without a hit: at the highest dose activity change, negative = inhibition, hits mostly inhibitors; active = well fitted inhibition curve with a large enough effect in the signal ratio, with a control signal flat, not every such curve was filed as active; inconclusive = small, poorly fitted or top-dose-only effect, or effect the other way, or a change in a side signal; inactive = no such curve, though single readings can be large or run the other way; the % refers to the signal ratio; also: % is scaled to controls: 0 for no effect and ±100 for the full control effect
# Target sequence (Q9NR56 whole entry, looked up): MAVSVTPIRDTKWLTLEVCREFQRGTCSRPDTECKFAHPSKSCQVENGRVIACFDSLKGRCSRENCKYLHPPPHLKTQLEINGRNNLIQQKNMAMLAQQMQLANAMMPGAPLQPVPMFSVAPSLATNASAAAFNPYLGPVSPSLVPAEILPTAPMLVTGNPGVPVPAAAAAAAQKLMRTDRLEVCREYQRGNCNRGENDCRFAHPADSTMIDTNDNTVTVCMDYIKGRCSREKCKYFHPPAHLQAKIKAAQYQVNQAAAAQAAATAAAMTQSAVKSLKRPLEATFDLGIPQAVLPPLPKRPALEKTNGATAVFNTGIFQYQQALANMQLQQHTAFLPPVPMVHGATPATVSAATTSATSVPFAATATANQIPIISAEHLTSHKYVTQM
#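 Ratiometric TR-FRET (665 over 545 nm, excitation 340 nm) tracks disruption of MBNL1-His/biotin-(CUG)12 complex after 60 min at room temperature, with compounds at 92 nM to 58 uM final.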
# aSyn rescue = inhibitors of alpha-synuclein toxicity in yeast; 370,000 compounds, 0.14% hits; AID 652106; Yeast expressing alpha-synuclein, growth rescue, BacTiter-Glo, 24 h; Potency, µM (highest dose often 46.1 µM), for the others: at the top dose growth rescue (activation), usual class: activators; also: % of control where 0% means no effect; nearly all actives have a fitted effect of over 65% in size
#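 Rescue of yeast growth: cells expressing toxic alpha-synuclein, induced in galactose at OD600 0.02, incubated with compound 24 h at 30 C. ATP luminescence quantified growth; inhibitors of toxicity appear as activators.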
# Abeta rescue = compounds reversing amyloid beta toxicity in yeast; yeast expressing A-beta42, growth rescue, OD600, 48 h; response scale: 0% DMSO, 100% iron-clioquinol control; Potency, µM (highest dose often 46.1 µM), actives largely listed as activators; 410,000 compounds, 0.063% hits; AID 1347071; also: nearly all actives have a fitted effect of over 55% in size
#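 Yeast A-beta toxicity model in growth medium with pinned compounds, 48 h at 30 C; growth read as absorbance at 600 nm. Normalized to FeCl3/clioquinol equimolar mix (positive) and DMSO (negative).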
# Glioma ERSR ind = inducers of ER stress response in human glioma cells; U87-MG GRP78 promoter luciferase reporter, 16 h; Potency, µM, without a hit: top-dose activation, most hits filed as activators; 420,000 compounds, 0.02% hits; AID 602332; also: series mostly up to about 76 µM; % of control where 0% means no effect; nearly all actives have a fitted effect of over 35% in size
#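 Stably transfected U87-MG human glioma cells carrying a GRP78-based luminescent sensor were seeded at 1000 cells/well, pin-dosed with compounds and incubated 16 h. Luciferase reagent was then added, and end-point luminescence was read after 10 min at room temperature.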
# FUS suppressor = suppressors of FUS proteinopathy in yeast; Potency, µM (doses to about 76.6 µM), most hits filed as activators; 390,000 compounds, 0.24% hits; AID 1347120; S. cerevisiae FUS-expressing, growth rescue, OD600, 24 h;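 also: plate controls were DMSO vehicle for no effect and reference control for full effect; nearly all actives have a fitted effect of over 55% in size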
#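 Yeast expressing FUS under galactose induction, OD 0.005 in 2% galactose medium; compounds in a dilution series, 24 h at 30C. Growth rescue by absorbance at 600 nm; CP55940 positive control, DMSO negative.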
# TDP43 rescue = inhibitors of TDP-43 toxicity in yeast; Potency, µM (highest dose often 46.1 µM), without a hit: top-dose growth rescue (activation), hits mostly activators; TDP-43 expressing yeast growth rescue, BacTiter-Glo, 24 h; 410,000 compounds, 1.8% hits; also: % of control where 0% means no effect; nearly all actives have a fitted effect of over 50% in size
#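 Yeast cells expressing TDP-43 under galactose induction are exposed to compounds for 24 hr at 30 deg C. BacTiter-Glo luminescence measures growth, so protective compounds score as activators.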
# The depositor's hits bear a star; i = inactive; ? = inconclusive; . = no result shown. Unless noted, calls follow the shape of the dose curve; as a rule, active = well fitted curve in the direction sought with a large enough effect; inconclusive = small, poorly fitted or top-dose-only effect, or another doubt; inactive = no such curve, though single readings can be large; an effect the other way counts as inactive or inconclusive. Potency is read from the fitted curve at half-maximal effect.
SMILES,MBNL1 CUG block,aSyn rescue,Abeta rescue,Glioma ERSR ind,FUS suppressor,TDP43 rescue
Cn1c(SCc2ccccc2)nnc1C1CCCN(Cc2cccc3ncccc23)C1 (configuration not stated),.,.,.,-4%,.,.
Cc1ccc(S(=O)(=O)N2CCN(C(=O)c3cccn3C)CC2)cc1,.,.,.,.,i,.
Cc1ccc(C)c(NS(=O)(=O)c2cc(C(=O)N3CCc4ccccc4C3)ccc2Cl)c1,-20%,16µM*,i,-6%,?,-30%
O=S(=O)(NCc1nc(N2CCCC2)c2cc(Cl)ccc2n1)c1ccccc1OC(F)(F)F,.,.,.,-3%,.,.
COc1ccccc1Cc1c(-c2ccc(OC)c(OC)c2)nc2c3ccccc3ccn12,.,4%,i,-5%,?,11µM*
COc1ccc(Br)cc1/C=C/C(=O)c1ccc(NC(C)=O)cc1,-10%,-8%,i,-14%,i,18µM*
COc1cc2ccccc2cc1C(=O)N1CCN(c2nc3ccc(F)cc3s2)CC1,.,.,i,-1%,i,13µM*
COc1ccccc1N1CCN(S(=O)(=O)CCNC(=O)COc2ccc(C(C)C)cc2)CC1,.,.,?,-2%,?,16µM*
c1ccc2c(c1)CCN(c1nc3ccccc3n3cnnc13)C2,7%,-6%,i,3%,i,35µM*
O=C(NCc1csc(-c2ccccc2)n1)c1cc(F)cc2c1OCOC2,-1%,6%,i,3%,i,13µM*
COc1cc2c(cc1OC)CN(C(=O)c1ccc(Br)o1)CC2,-11%,5%,i,-4%,i,16µM*
Cc1ccc(Cn2c(C)c3cnn(CC(=O)N4CCN(c5ccc(F)cc5)CC4)c(=O)c3c2C)cc1,.,.,i,-5%,?,16µM*
CC(=O)OC[C@@H]1CN(Cc2ccccc2)C[C@H](n2cnc3c(N4CCN(c5ccccc5)CC4)ncnc32)O1,.,0%,i,-3%,i,18µM*
COc1cccc(/C=C2\CC3(OC(=O)c4cccc(F)c4)CCCN2C3)c1 (configuration not stated),.,.,.,.,i,.
Cc1ccc(C2CC2C(=O)NNC(=S)Nc2cccc(C)c2)cc1 (configuration not stated),-8%,24%,i,-3%,i,?
CC(=O)c1ccc2c(c1)C1C=CCC1C(c1ccncc1)N2 (configuration not stated),?,5%,i,5%,.,17%
CCN(CC)C(=O)CC[C@@H]1CC[C@]2(CCCN(Cc3cccc4ccccc34)C2)O1,.,.,.,.,i,.
COc1ccc2c(c1)-c1ccccc1S(=O)(=O)N2C,-1%,-6%,i,0%,i,11µM*
Cc1cccc(/C=C/c2cccs2)n1,.,.,.,-4%,.,.
CN(C)CCNc1nccc(N2CCN(C)CC2)n1,.,-6%,.,-5%,.,.
CC(NC(=O)c1ccc2c(c1)N(Cc1ccc(Cl)cc1)C(=O)c1ccccc1S2=O)c1ccccc1 (configuration not stated),.,.,i,0%,25µM*,-6%
Cc1cccc(NC(=O)Cc2coc3ccc4ccccc4c23)n1,-8%,-16%,i,-4%,i,11µM*
CCOC(=O)c1sc(Nc2nc3c(OC)cccc3s2)cc1C,32%,0%,i,-5%,?,22µM*
O=C(C1COc2ccccc2O1)N1CCN(c2nc3ccc(F)cc3s2)CC1 (configuration not stated),.,.,?,1%,?,20µM*
COC(=O)C1=C(C)N(Cc2ccccc2)C(=O)N[C@H]1c1ccccc1,-13%,1%,i,-3%,i,29%
SMILES,MBNL1 CUG block,aSyn rescue,Abeta rescue,Glioma ERSR ind,FUS suppressor,TDP43 rescue
O=C(c1ccco1)N1CCN(S(=O)(=O)c2c(Cl)cccc2Cl)CC1,6%,8%,i,-2%,i,16µM*
COC(=O)c1ccccc1NC(=O)CCS(=O)(=O)c1nc(-c2ccc3c(c2)OCO3)cc(C(F)(F)F)n1,.,.,i,20%,i,0%
C/C(=N/Nc1cc(-c2ccccc2)nc(-c2ccccc2)n1)c1ccc(O)cc1,.,-22%,i,-9%,.,?
Cc1nc(-c2ccccn2)nc(SCC(=O)c2ccc(F)cc2)c1Cl,-9%,?,i,-2%,i,11µM*
Cc1ccc(CN2C[C@H](Sc3ccccn3)C[C@H]2C(=O)Nc2ccc3sc(C)nc3c2)c(C)c1,.,.,.,-4%,.,.
CC(=O)N1CCc2c1cccc2S(=O)(=O)NC(CC(C)C)C(=O)Nc1ccccc1C (configuration not stated),.,.,.,.,i,.
CCN1C(=O)CSC1=Nc1ccc(OC)cc1,-9%,7%,i,-2%,i,17%
CN(Cc1ccccc1)c1ncnc2c1cnn2-c1ccccc1,-3%,11%,i,7%,i,?
COc1ccc(Cl)cc1-c1cc(C(=O)NCc2cccc(Cl)c2)[nH]n1,.,8%,i,-3%,i,-18%
O=C(COc1ccc2ccccc2c1Br)N1CCOCC1,23%,13%,i,6%,i,17%
COc1ccc(/C=C/C(=O)c2ccc(C)c([N+](=O)[O-])c2)cc1O,18%,-55%,i,-15%,.,22µM*
OCCN1CCN(Cc2ccc3c(c2)CN(Cc2cccc4ncccc24)CCO3)CC1,.,.,.,-1%,.,.
O=C(COc1ccc(Cl)cc1)Nc1nnc(-c2ccc3c(c2)CCCC3)o1,-13%,29%,i,-1%,i,?
Nn1c(SCC(=O)Nc2cccc3ccccc23)nnc1-c1cc(-c2ccccc2)n[nH]1,.,.,.,.,i,.
COc1ccc(-n2c(CCNC(=O)c3ccc(-c4cccc(F)c4)cc3)nnc2SC)cc1,.,.,.,-3%,.,.
Cc1nc(CS(=O)(=O)c2ccc(Cl)cc2)cc(Sc2ccc(Cl)cc2)n1,-2%,4%,i,-5%,i,28µM*

# High-throughput results from PubChem.
